Source: PubChem BioAssay (NCATS)
Results filed as inconclusive are left out. Calls of active or inactive are those of the source. Calls come from the whole dose curve; as a rule, active = well fitted inhibition curve with a large enough effect; inconclusive = small, poorly fitted or top-dose-only effect; inactive = flat fitted curve, though single readings scatter.

Assays:
Assay in all cases: qHTS profiling for inhibitors of Plasmodium falciparum proliferation (AID 504749); note: nearly all actives have a fitted effect of over 60% in size
Conditions in all cases: P. falciparum in erythrocytes, SYBR Green DNA, 72 h; series mostly up to 28.7 µM
ATS95 = tested on: ATS95
In short: (§1)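 SYBR Green fluorescence of parasite DNA, read after lysis and overnight dark incubation, measured growth over 72 h in erythrocyte culture at 0.3% parasitemia and 2.5% hematocrit. Data normalised to DMSO and 0.29 uM artemisinin, with plate-drift correction.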

CP217 = tested on: CP217
In short: as §1

CP237 = tested on: CP237
In short: as §1

CP247 = tested on: CP247
In short: as §1

CP250 = tested on: CP250
In short: as §1

CP256 = tested on: CP256
In short: as §1

CP265 = tested on: CP265
In short: as §1

CP266 = tested on: CP266
In short: as §1

CP268 = tested on: CP268
In short: as §1

CP269 = tested on: CP269
In short: as §1

CP305 = tested on: CP305
In short: as §1

CP325 = tested on: CP325
In short: as §1

DIV30 = tested on: DIV30
In short: as §1

ECU = tested on: ECU
In short: as §1

HB3 = tested on: HB3
In short: as §1

P94_40 = tested on: P94_40
In short: as §1

PAD = tested on: PAD
In short: as §1

PC26 = tested on: PC26
In short: as §1

PC49 = tested on: PC49
In short: as §1

SC27B = tested on: SC27B
In short: as §1

Measured: Potency

N[C@@H](Cc1ccccc1)C(=O)O
inactive: all assays above

C[C@]12CC[C@H]3c4ccc(O)cc4CC[C@@H]3[C@H]1CC[C@@H]2OP(=O)(O)O
inactive: all assays above

CC1(C)[C@@H]2CC[C@]1(C)[C@@H](OC(=O)CSC#N)C2
inactive: all assays above
